# Assay outcomes from PubChem BioAssay.
# Most compounds without a hit are left out; they make up all but 3.5% or so of the library.
# MITF inh – inhibitors of human MITF | O75030 | AlphaScreen MITF homodimerization, bead proximity signal | inhibition, % at 2.6 µM | 650,000 tested, 0.91% active | AID 1259374; in the data active means inhibition above about 50%;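 further: 0% = vehicle wells with protein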
# TEAD-YAP inh – TEAD-YAP interaction inhibition; HEK-TIYL cells, TEAD-Gal4/YAP UAS-luciferase luminescence; inhibition, % at 9.12 µM; 640,000 tested, 1.4% active; in the data active means inhibition above about 32%;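 further: 0% = median of test compound wells and 100% = reference inhibitor wells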
# FBW7 act – human FBW7 E3 ligase activation, primary screen | 650,000 tested, 0.13% active | AlphaScreen FBW7–phospho-cyclin E peptide binding, activator screen | normalized activity (activation), % at 26.1 µM | Q969H0; in the data active means normalized activity above about 1.9%;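 further: purified mutant Fbw7 with reduced substrate affinity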
# GPR151 ag – human GPR151 activation; Q8TDV0; PathHunter beta-arrestin GPR151 cells, luminescence; activation, % at 11.2 µM; 650,000 tested, 1% active; in the data active means activation above about 4.9%;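 further: 0% = median of compound wells and 100% = cells with positive control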
# Target sequence (Q8TDV0 whole entry, looked up): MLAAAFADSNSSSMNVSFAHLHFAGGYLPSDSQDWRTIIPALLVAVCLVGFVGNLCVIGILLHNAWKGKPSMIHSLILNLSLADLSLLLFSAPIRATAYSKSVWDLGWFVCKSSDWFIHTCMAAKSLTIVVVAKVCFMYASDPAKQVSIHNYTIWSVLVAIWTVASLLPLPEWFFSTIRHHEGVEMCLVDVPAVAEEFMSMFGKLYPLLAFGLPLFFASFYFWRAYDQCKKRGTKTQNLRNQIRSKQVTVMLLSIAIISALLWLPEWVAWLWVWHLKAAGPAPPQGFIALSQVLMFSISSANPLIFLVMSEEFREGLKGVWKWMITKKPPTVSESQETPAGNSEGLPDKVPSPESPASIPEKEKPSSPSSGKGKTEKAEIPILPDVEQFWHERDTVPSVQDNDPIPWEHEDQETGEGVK
# * = called active by the depositor.
SMILES,MITF inh,TEAD-YAP inh,FBW7 act,GPR151 ag
CC(C)C(CC(=O)N1CCC2(CC1)OCCO2)NS(=O)(=O)c1ccc(F)cc1 (stereo not drawn),-2.8,-9.0,-0.1,-0.4
COc1ccc(OCC(=O)Nc2ccc(-c3nc4cc(C(C)C)ccc4o3)cc2)cc1,3.5,47.9*,0.1,-0.5
CCC1CCCCN1CCN1C(=O)C2C(C(=O)Nc3cc(C)cc(C)c3)C3C=CC2(O3)C1C(=O)NC1CCCC(C)C1C (stereo not drawn),15.0,7.5,0.6,-0.3
O=C(CCn1c(=O)[nH]c2ccccc2c1=O)NCc1ccc2c(c1)OCO2,-8.0,2.2,-0.1,-0.3
CCOC(=O)c1c(N)sc2c1CCC/C2=N\O,6.0,52.6*,-0.3,-0.6
CCN(CC)C(=O)Sc1nc2ccccc2s1,24.5,43.8*,-0.1,-5.9
CCCCC(=O)NC(c1ccc(N(C)C)cc1)c1ccc2cccnc2c1O (stereo not drawn),21.8,75.1*,-2.0,-0.8
COc1ccc(-c2c(Nc3ccc(C)c(F)c3)c(=O)c2=O)cc1,78.5*,-10.8,0.7,-1.0
Cc1ccccc1Cn1cnc2sc3c(c2c1=O)CCCC3,2.6,51.3*,0.1,-0.1
COC(CNc1cc(-c2ccccc2)nc(-c2ccccn2)n1)OC,12.2,48.1*,-0.6,0.8
FC(F)(F)Oc1cccc(-c2cc(NCCCN3CCOCC3)ncn2)c1,14.0,5.1,0.0,-0.7
CC(C)(C)c1ccc(-c2nc(-c3nonc3N)no2)cc1,-2.1,51.5*,0.1,-0.1
Cc1ccc2nc(-c3cccc(-c4nc5ccc(C)cc5o4)c3)oc2c1,-10.6,-45.9,-0.1,-0.5
Cc1csc(-c2cnn3c(N4CCN(C)CC4)ccnc23)c1,-12.9,32.5*,-0.5,-1.0
CC(C)NC(=O)c1ccc(COCC(F)(F)F)cc1,15.3,6.5,0.1,-0.3
COC(=O)Cc1ccc(N(Cc2ccccc2F)S(=O)(=O)c2ccc3c(c2)OCCO3)cc1,2.5,-5.5,-0.1,0.1
N#CCSc1nc2ccccc2c(=O)n1-c1ccc(F)cc1,3.4,-13.1,0.0,-0.2
Cc1cc(=O)[nH]c(N/N=C/c2cc3c4c(c2O)CCCN4CCC3)n1,9.2,86.0*,-0.3,0.1
O=C(N/N=C/c1ccc(O)cc1O)C(=O)N/N=C/c1ccc(O)cc1O,99.4*,4.6,-1.3,-2.0
CCOC(=O)C1=C(C)NC2=C(C(=O)CCC2)C1c1ccc(OC)cc1 (stereo not drawn),5.0,-0.2,-0.1,0.6
O=C(O)c1cccc2c1NC(c1ccc([N+](=O)[O-])cc1)C1CC=CC21 (stereo not drawn),65.0*,-4.3,-0.2,0.5
Cc1ccccc1NC(=O)C(=O)N/N=C/c1ccccc1O,52.2*,2.0,-0.3,0.7
CCOC(=O)C(=O)NCC1CCCN1S(=O)(=O)c1cccs1 (stereo not drawn),17.3,2.1,0.1,-1.1
CC(C)[C@@H](CO)Nc1ccc2ncc(-c3ccc4ccccc4c3)n2n1,-22.3,14.4,-0.3,-0.8
CCN1C=C/C(=C/C=c2/s/c(=C\c3sc(-c4ccccc4)c(-c4ccccc4)[n+]3CC)n(CC)c2=O)c2ccccc21,-58.4,7.6,2.0*,-1.0
SMILES,MITF inh,TEAD-YAP inh,FBW7 act,GPR151 ag
Cc1ccoc1C(=O)NCC1Cc2cc(-c3ccc(S(C)(=O)=O)cc3)ccc2O1 (stereo not drawn),15.3,38.8*,0.6,0.8
O=C(O)Cc1c(-c2ccccc2)c2cc(Br)ccc2[nH]c1=O,-4.5,1.0,0.0,0.9
O=C(Cc1ccc2c(c1)OCO2)Nc1cc(Nc2ccccc2-c2ncn[nH]2)c(Cl)cn1,13.4,63.7*,1.0,-0.1
CN1CCN(C(=O)c2ccc(-c3nc(NC4CC4)c4ncn(-c5ccccc5)c4n3)cc2)CC1,3.1,40.9*,0.0,1.6
CC(=O)c1c(C)oc2ccc(N(C(C)=O)S(=O)(=O)c3cccc4cccnc34)cc12,6.2,52.4*,0.0,0.7
COc1cc(OC)cc(C(=O)NN=C2CCN(C)CC2)c1,17.8,50.5*,0.0,1.4
CCOC(=O)N1CCC(n2c(SCC(=O)Nc3ccc(C)cc3)nc3ccccc3c2=O)CC1,3.9,55.4*,0.0,-0.5
Cc1ccc(-n2ncc3c(N4CCCC4)ncnc32)cc1,-8.7,48.0*,0.3,-2.0
CC(C)c1ccc(N(CC(=O)N2CCN(C)CC2)S(=O)(=O)c2ccccc2)cc1,7.7,-6.4,0.2,0.0
CCSc1nnc(NC(=O)CCN2C(=S)NC(C)(C)CC2C)s1 (stereo not drawn),-2.0,-11.2,-0.2,0.8
O=C(Nc1cccc(C(F)(F)F)c1)NC1CC(=O)N(C2CCCC2)C1 (stereo not drawn),10.0,-4.2,0.3,-0.2
CCC(=O)Nc1ccc2c(c1)C(=O)N(C1CCCCC1)C2=O,-1.4,-12.9,-0.1,0.0
CC(CC(=O)Nc1cc([N+](=O)[O-])ccc1F)c1ccccc1 (stereo not drawn),-0.2,38.0*,0.0,0.4
O=C(CN1C(=O)c2ccccc2C1=O)N1CCN(c2ccc(F)cc2)CC1,26.0,-3.2,2.0*,-1.5
